The source made the active and inactive calls.
Key:
[1] = E. coli DRC41 culture turbidity changes, primary screen, E. coli filamentation inducer project, strain DRC41, OD650, 48 h (AID 1152);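 note: E. coli MC1000 strain DRC41 lacking acrAB efflux pump and sulA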; settings: E. coli DRC41 (acrAB sulA), higher = more signal, called active from +8 up or from −8 down
[2] = small-molecule binders of probe aLefty1, primary screen, biochemical, small-molecule microarray, 635/667 nm fluorescence (AID 1153); settings: higher = more signal;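 note: score merges spot fluorescence with signal-to-noise ratio from the scanned slide images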
[3] = PSAC antagonists in infected red cells, primary screen, cell-based, P. falciparum Indochina, OD700, 1 h (AID 1154); settings: P. falciparum Indochina infected RBC osmotic lysis, higher = more signal, called active from +8 up or from −8 down
[4] = PSAC antagonists in infected red cells, primary screen, cell-based, P. falciparum Indochina, OD700, 2 h (AID 1155);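 note: lysis reports solute entry through the parasite surface anion channel PSAC; channel blockers reduce lysis of infected cells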; settings: P. falciparum Indochina infected erythrocytes, osmotic lysis OD700; higher = more signal, called active from +8 up or from −8 down
[5] = osmotic lysis modulators in infected erythrocytes, primary screen, PSAC antagonist project, cell-based, P. falciparum Indochina, OD700, 3 h (AID 1156); settings: higher = more signal, called active from +8 up or from −8 down
[6] = PSAC antagonists in infected red cells, primary screen, cell-based, P. falciparum Indochina, OD700, 18 h (AID 1157); settings: P. falciparum Indochina infected erythrocytes, osmotic lysis OD700, 18 h; higher = more signal, called active from +8 up or from −8 down
[7] = modulators of S6 phosphorylation in cells, primary screen, cell-based, A549, cytoblot, luminescence, serum-stimulated (AID 1158); settings: A549 phospho-S6 cytoblot, 5 h, higher = more signal;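 note: serum-stimulated A549 lung adenocarcinoma cells; signal is phosphorylated S6 detected by cytoblot immunostaining with HRP secondary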
[8] = biological target: NADPH oxidase 2 (Homo sapiens) (UniProt P04839); experiment: NOX2-dependent H2O2 signal modulators, primary screen, NOX inhibitor project, cell-based, HEK293-NOX2, PMA-stimulated, Amplex Red fluorescence (AID 1159); settings: 45 min, higher = more signal, called active from +8 up or from −8 down; note: test concentration not given here
Chain of NADPH oxidase 2 (Homo sapiens) (P04839 whole entry, looked up): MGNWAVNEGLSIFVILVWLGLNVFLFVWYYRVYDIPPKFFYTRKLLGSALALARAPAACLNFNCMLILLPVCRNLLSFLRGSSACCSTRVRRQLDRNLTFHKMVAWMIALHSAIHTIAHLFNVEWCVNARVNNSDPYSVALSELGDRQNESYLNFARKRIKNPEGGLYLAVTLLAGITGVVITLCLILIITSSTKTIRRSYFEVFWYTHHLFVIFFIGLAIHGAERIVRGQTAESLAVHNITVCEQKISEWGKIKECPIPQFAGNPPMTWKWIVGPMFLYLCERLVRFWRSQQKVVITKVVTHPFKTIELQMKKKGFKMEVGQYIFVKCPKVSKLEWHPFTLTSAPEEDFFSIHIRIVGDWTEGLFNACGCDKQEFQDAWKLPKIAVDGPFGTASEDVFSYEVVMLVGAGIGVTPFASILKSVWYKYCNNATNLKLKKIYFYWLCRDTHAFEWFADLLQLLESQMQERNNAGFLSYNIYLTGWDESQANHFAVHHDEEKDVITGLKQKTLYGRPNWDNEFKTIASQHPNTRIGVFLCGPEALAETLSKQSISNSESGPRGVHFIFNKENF

[9] = biological target: NADPH oxidase 4 (Homo sapiens) (UniProt Q9NPH5); experiment: NOX4-dependent H2O2 signal modulators, primary screen, NOX inhibitor project, cell-based, HEK293-NOX4, tetracycline-induced, Amplex Red fluorescence (AID 1160); settings: 45 min, higher = more signal, called active from +8 up or from −8 down
Chain of NADPH oxidase 4 (Homo sapiens) (Q9NPH5 whole entry, looked up): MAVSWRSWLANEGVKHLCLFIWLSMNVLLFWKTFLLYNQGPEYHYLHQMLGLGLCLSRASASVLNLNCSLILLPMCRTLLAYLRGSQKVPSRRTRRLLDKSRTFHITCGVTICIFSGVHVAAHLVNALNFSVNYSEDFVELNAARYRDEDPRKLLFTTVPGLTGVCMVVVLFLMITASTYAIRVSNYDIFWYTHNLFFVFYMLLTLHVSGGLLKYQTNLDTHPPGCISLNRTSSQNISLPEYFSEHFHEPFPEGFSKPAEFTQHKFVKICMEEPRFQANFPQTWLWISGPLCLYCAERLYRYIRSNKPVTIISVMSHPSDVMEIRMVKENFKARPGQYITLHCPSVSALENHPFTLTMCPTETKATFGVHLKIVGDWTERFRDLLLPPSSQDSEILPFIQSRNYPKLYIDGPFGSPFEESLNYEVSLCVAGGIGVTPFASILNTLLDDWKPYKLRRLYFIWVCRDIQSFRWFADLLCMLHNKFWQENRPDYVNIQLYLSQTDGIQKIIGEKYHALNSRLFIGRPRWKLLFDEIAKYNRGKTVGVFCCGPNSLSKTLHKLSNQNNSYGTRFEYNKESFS

[10] = biological target: NADPH oxidase 5 (Homo sapiens) (UniProt Q96PH1); experiment: NOX5-dependent H2O2 signal modulators, primary screen, NOX inhibitor project, cell-based, HEK293-NOX5, Amplex Red fluorescence (AID 1161); settings: HEK293-NOX5, ionomycin, 45 min, higher = more signal
Chain of NADPH oxidase 5 (Homo sapiens) (Q96PH1 whole entry, looked up): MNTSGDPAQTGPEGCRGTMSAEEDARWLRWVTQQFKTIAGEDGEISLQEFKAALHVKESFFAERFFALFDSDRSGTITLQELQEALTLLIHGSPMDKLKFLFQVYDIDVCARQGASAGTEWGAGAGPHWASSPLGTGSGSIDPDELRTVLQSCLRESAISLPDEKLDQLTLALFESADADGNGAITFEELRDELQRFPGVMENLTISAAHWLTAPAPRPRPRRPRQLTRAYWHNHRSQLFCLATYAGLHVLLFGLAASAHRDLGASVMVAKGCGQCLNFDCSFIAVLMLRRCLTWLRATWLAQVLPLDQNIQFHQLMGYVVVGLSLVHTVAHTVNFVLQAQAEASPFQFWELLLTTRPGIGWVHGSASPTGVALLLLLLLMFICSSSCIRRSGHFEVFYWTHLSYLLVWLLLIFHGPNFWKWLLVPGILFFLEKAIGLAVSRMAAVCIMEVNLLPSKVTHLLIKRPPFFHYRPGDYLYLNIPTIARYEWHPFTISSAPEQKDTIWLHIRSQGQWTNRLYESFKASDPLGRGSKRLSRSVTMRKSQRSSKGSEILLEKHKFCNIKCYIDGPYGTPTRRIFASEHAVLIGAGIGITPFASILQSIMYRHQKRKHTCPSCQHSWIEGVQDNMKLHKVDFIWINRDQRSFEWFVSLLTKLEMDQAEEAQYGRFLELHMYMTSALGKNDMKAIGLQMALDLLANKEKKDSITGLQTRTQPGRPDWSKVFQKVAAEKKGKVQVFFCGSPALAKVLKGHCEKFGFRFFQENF

SMILES	z-score [1]	composite z-score [2]	z-score [3]	z-score [4]	z-score [5]	z-score [6]	z-score [7]	z-score [8]	z-score [9]	z-score [10]
CC(=O)OC[C@H]1O[C@H](CCON=C(C)CCC(=O)OC[C@H]2O[C@H](C#Cc3ccccc3)C=C[C@@H]2Oc2ccc(C)cc2)C=C[C@@H]1OC(C)=O	0.604 (inactive)	0.28	8.85 (active)	1.43 (inactive)	1.02 (inactive)	0.931 (inactive)	-0.987	-0.772 (inactive)	0.384 (inactive)	-1.64
CCN1C(=O)[C@H]2[C@H]3[C@H](O)[C@H](O)CC(=NOCC=C(C)CCC=C(C)C)[C@H]3CC[C@H]2C1=O	0.376 (inactive)	-0.0518	0.955 (inactive)	-0.506 (inactive)	-0.527 (inactive)	-0.163 (inactive)	-0.0053	-0.516 (inactive)	0.301 (inactive)	-1.52
CC[C@@H](c1ccccc1)n1c(=O)n2n(c1=O)[C@H]1[C@H](O)[C@@H]3O[C@@H]3C(=NOCC(C)C)[C@H]1CC2	-1.11 (inactive)	-0.0508	-0.0462 (inactive)	-0.155 (inactive)	0.282 (inactive)	-0.0656 (inactive)	0.123	1.72 (inactive)	0.386 (inactive)	0.371
Cn1c(=O)n2n(c1=O)[C@H]1[C@H](O)[C@@H]3O[C@@H]3C(=NOC[C@@H](O)COCc3ccco3)[C@H]1CC2	0.301 (inactive)	0.946	0.697 (inactive)	-0.507 (inactive)	0.671 (inactive)	0.08 (inactive)	0.0625	-1.04 (inactive)	0.733 (inactive)	0.59
CC(C)C[C@@H]1NC(=O)[C@H]2C[C@@H](C(=O)O)[C@@H](c3ccc(O)cc3)N2C1=O	0.498 (inactive)	0.0455	5.88 (inactive)	1.66 (inactive)	-1.66 (inactive)	0.448 (inactive)	-0.239	-1.72 (inactive)	-2.25 (inactive)	-0.356
COc1ccc([Si](C)(C)[C@@H]2[C@@H](CC(=O)N3CCC[C@H]3CO)O[C@]3(C(=O)N(Cc4cccc(N5CCC5=O)c4)c4ccccc43)[C@H]2C)cc1	0.313 (inactive)	0.792	4.64 (inactive)	0.838 (inactive)	-0.745 (inactive)	0.496 (inactive)	-0.0355	2.1 (inactive)	1.29 (inactive)	4.02
CN1C(=O)C2C=CC(C(O)c3ccc(I)cc3)N(NC(=O)OC(C)(C)C)C2C1=O (stereo not given)	-1.55 (inactive)	0.317	0.365 (inactive)	0.214 (inactive)	-0.43 (inactive)	1 (inactive)	-1.09	-1.01 (inactive)	-0.982 (inactive)	-0.411
CCOC(=O)[C@H](Cc1ccccc1)NC(=O)CCC1CC(OC(=O)NCc2ccc3c(c2)OCO3)CC2(CCCC(COC(=O)NCC(c3ccccc3)c3ccccc3)O2)O1 (stereo not given in full)	1.13 (inactive)	-0.0046	13.8 (active)	4.29 (inactive)	0.394 (inactive)	1.3 (inactive)	0.0394	-0.742 (inactive)	0.406 (inactive)	0.491
COCCOC(=O)N1C(=O)[C@@]2(c3cc(C#CCNC(N)=O)ccc31)[C@H](c1ccccc1OCCO)N1[C@H](c3ccccc3)[C@H](c3ccccc3)OC(=O)[C@H]1[C@@H]2C(=O)N1CCN(c2ncccn2)CC1	0.981 (inactive)	0.15	2.11 (inactive)	-0.313 (inactive)	0.793 (inactive)	-2.06 (inactive)	2.82	1.63 (inactive)	1.09 (inactive)	-0.814
CO[C@@H]1COC(=O)[C@H](C)NC(=O)[C@@H](C)COC(=O)CCC[C@H]1C	0.298 (inactive)	0.0291	5.14 (inactive)	0.891 (inactive)	1.45 (inactive)	0.516 (inactive)	-0.276	-0.869 (inactive)	0.0705 (inactive)	-1.15
COCCOC(=O)N1C(=O)[C@@]2(c3cc(C#Cc4ccc(OC)cc4)ccc31)[C@H](C(=O)N1CCN(c3ncccn3)CC1)[C@H]1C(=O)O[C@H](c3ccccc3)[C@H](c3ccccc3)N1[C@@H]2c1ccc(OCCO)cc1	-0.541 (inactive)	0.327	10.1 (active)	2.52 (inactive)	0.493 (inactive)	1.04 (inactive)	-0.21	1.51 (inactive)	0.337 (inactive)	-0.0992
C#C[C@@H]1Oc2ccccc2S(=O)(=O)N2CCC[C@H]12	-1.16 (inactive)	0.149	0.217 (inactive)	0.676 (inactive)	-0.0722 (inactive)	0.107 (inactive)	-0.222	0.0921 (inactive)	-1.48 (inactive)	-0.194
C=CCOC(=O)[C@H]1[C@@H]2C(=O)O[C@@H](c3ccccc3)[C@@H](c3ccccc3)N2[C@@H](c2ccc(OCCOC(=O)[C@H]3C[C@H]4C(=O)N5CCC[C@H]5C(=O)N4[C@H]3c3cccc(OCCO)c3)cc2)[C@]12C(=O)Nc1ccc(I)cc12	-0.709 (inactive)	1.72	0.491 (inactive)	0.641 (inactive)	-2.53 (inactive)	0.131 (inactive)	-0.0041	-0.669 (inactive)	0.165 (inactive)	0.261

— PubChem BioAssay
